In the supplement of paper PMC11417369:
± gives the standard deviation of the averaged measurements. Whole data set: some 25,000 sequences, median “ln(normalized median fluorescence intensity)” near 10, cut for the highest 2% near 12. What follows is part of a selection rich in the highest values, with near analogues and random picks from the rest.

System: PfAP2-G AP2 domain (GST-tagged)
Assay: gcPBM binding intensity (ln(normalized median fluorescence intensity)); higher = stronger DNA binding
Method in brief: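 Binding of GST-tagged P. falciparum DNA-binding domains, expressed in E. coli and used at about 25 μg on average, was carried out for 1 h in 1× PBS containing 1% milk, 0.2 mg/ml BSA, 0.5% salmon testes DNA and 0.03% Triton X-100. The target was an Agilent 4 × 180k array of primer-extended double-stranded 36-bp intergenic genomic probes plus negative controls, read with Alexa488 anti-GST antibody at 488 nm. Binding intensity is the highest Masliner-normalised natural-log median intensity across replicate spots of either probe orientation.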

Sequence	gcPBM binding intensity (ln)
AGATAAAAAAAGTACACACACACATATATTTATATA [CACACA_site7437]	11.8 ± 1.2
ATTTAAGTAGTACATACACACACATATACAAAAAGA [CACACA_site9317]	11.7 ± 1.3
TTATAAATATAATATTGTACAAAATTTTAACATGTC [XGTACX_site5259]	10.9 ± 0.59
AATATATAAATTGACACACACATATATACATATATA [CACACA_site1213]	10.1 ± 0.11
TAAAATTTTTGTTTTTGTACGAAACATCAATTTTAC [XGTACX_site4963]	10.7 ± 0.34
AACAGATAAAAGGGTACACACATATATACATGTACA [CACACA_site225]	11.6 ± 0.88
ATAGAATAATATTGTAGTACTAAAAATATTCATTTT [XGTACX_site6447]	11.4 ± 0.92
ACCTTTATTGTATGAACACACATAAGCTGATACATC [CACACA_site4028]	10.2 ± 0.11
TATAAATATATTTATACACACATTAGTGTATACATG [CACACA_site7397]	10.2 ± 0.11
AGTAAATATATTATATGTACGTATCATAAAATATAT [XGTACX_site1567]	11.6 ± 0.86
ATAAACAGATAAAAGGGTACACACATATATACATGT [XGTACX_site452]	11.4 ± 0.84
ATATGATTAATTAAGTGTACGTATTTATAATTATAA [XGTACX_site5783]	11.7 ± 1
TAGTAGTTATCATTAACATGCAATAATATTATTTAA [TGCATGCA_site178]	9.635 ± 0.035
TATATGTGGGTTTTTTTTATGTGTTTTTCTTTTTTT [CACACA_negctrl_site936]	10.2 ± 0.18
TAAAATATACAAATTTGTACATATATATGTATGTAT [XGTACX_site1127]	10.9 ± 0.38
TTAGTTTATTGGTACTGTACTTTTTTTTTCTCCATT [XGTACX_site8618]	11.9 ± 0.91
AAATAAAATTTTATGTGTACGCAAAAAGTTGTAAGC [XGTACX_site8911]	11.9 ± 1.3
ATAATATGAAGAAGCACACTCAATTAAATACAGATA [CACACA_site4690]	9.97 ± 0.071
GTATTATAAAAAGGAAGTACATATATACATATTATA [XGTACX_site1271]	11.3 ± 0.75

Sequence	gcPBM binding intensity (ln)
GAAAAAAGAAAAAAAAGTACACACATGTATATTAAT [XGTACX_site5265]	11.5 ± 0.91
TATCATATATGAAGGTGTACGATTTATTATATAAAT [XGTACX_site7010]	11.4 ± 0.95
ATTTTTTTTTAATGCAAAAGGTGATGATCGGTCATA [CACACA_negctrl_site959]	10.2 ± 0.35
AAAAATGAAAGGTGTACACATACAAACATAGAAAGA [CACACA_site5020]	11.7 ± 0.94
TACACATACAGACATACACACATACACATATACACA [CACACA_site6918]	10.2 ± 0.23
ATTATATTATATATATGTACATATATATATCATAAT [XGTACX_site1]	11.1 ± 0.66
AGAAAATTAAAAAGAACACACAAATATATATATAAT [CACACA_site5896]	10.045 ± 0.007
ATAAATACATATAAAAGTACACACACACACATATAT [XGTACX_site1744]	11.5 ± 0.93
ATATATATATATATATGTACTAAATATTCATCCTTA [XGTACX_site6039]	11 ± 0.65
AATAAATATATGTACACACACAAATATATACATATC [CACACA_site1903]	11.3 ± 0.63
TATAAAAAATTATGTTGTACGTAATATAAAATTTGT [XGTACX_site7122]	11.4 ± 0.86
TTTATTGAACGTACACATATATATATGTATATATTT [TGCATGCA_negctrl_site141]	11.3 ± 0.88
TTGTTCTATATATATGCATGCACGTATGTTAAATTA [TGCATGCA_site659]	10.3 ± 0.33
TTATATATTTTATTATTTATAATCTTTTTTTTATTT [CACACA_negctrl_site112]	9.585 ± 0.049
ACAGAAAATAAAATTTGTACATATATAGAATAAAGA [XGTACX_site3014]	10.8 ± 0.39
AAAAAAATATAAATACGTACATATATATATATATAT [XGTACX_site432]	11.5 ± 0.98
TCGTATTTAAAATGTAGTACATAATTTGAAAAATAA [XGTACX_site5832]	11.6 ± 0.83
CAGGCGTGAAATATACGTACACACATTATTTATATT [XGTACX_site5337]	11.8 ± 0.94
GCACTCGTAAAAAGCACACATATAAAAACATTTATA [CACACA_site322]	10.2 ± 0.26

Sequence	gcPBM binding intensity (ln)
ATTCGGATCTATAAGTGTACACAATCTAGCGAAAAG [XGTACX_site3088]	11.5 ± 0.83
GTATGTATATATGTATGTACTTATGTATCATTATTA [XGTACX_site2438]	11.2 ± 0.83
AATAATAACTGTAGGTGTACGTAAAAAAAAAATTAT [XGTACX_site3133]	11.7 ± 0.96
AAAAATATATAATAAAGTACACATAAATGAATAAAT [XGTACX_site329]	11.5 ± 0.81
TTTGTTGGTATGGTTACACACATTTAGGAAATAAAA [CACACA_site1411]	10.4 ± 0.34
ATGTATATATATATATGTACATATTTTTTATATGTA [XGTACX_site441]	11.2 ± 0.81
TTTTTTTTAGTATGAACACACATATATATTATAAAA [CACACA_site2935]	10.1 ± 0.25
AATGGAAAAATAGGCACACACACATAAATACAGATA [CACACA_site4844]	10.3 ± 0.18
TATACTTTATATATTTTGTATATATATTTTTTTTAT [TGCATGCA_negctrl_site530]	9.645 ± 0.035
GAGGTCTTTTTTAATGTGCACATATATATATATATA	10.7 ± 0.51
AAAATCTAGGTATTTATACACACTAATATAATATAC [CACACA_site8108]	10.2 ± 0.28
GTGTGTGTATATATTTGTACATATATTTAAACATAT [XGTACX_site1074]	11.4 ± 0.71
TTACATGTAAAAGGTACACACATTATGTATACAAAT [CACACA_site1117]	11.4 ± 0.88
TTTCATGTTTTAAAGTGTACATAAATATATTATATG [XGTACX_site3367]	11.5 ± 0.89
TGTATAGTCTAAAGTTGTACAAAAAAAAAAAAAAAA [XGTACX_site5764]	11.3 ± 1
ATTTTATTAATTTGGTGTACTTAATTTATATTTTTC [XGTACX_site4947]	11.6 ± 0.92
TAAATTAATAAAAAGTGTACATAATATACATATATA [XGTACX_site8604]	11.3 ± 0.66
ATGACATATAAATATACACACATACGTAAGTATATT [CACACA_site5058]	9.96 ± 0.11
TAGGGTAGTTATAATTGTACTTTTCTCCAAAAAAAA [XGTACX_site7321]	11.3 ± 0.81
